Experiment [1] is described as follows: StAR promoter reporter inhibitors, counter-screen for LRH-1 inverse agonist project, cell-based, luminescence, high throughput (AID 651611; in the data active = inhibition above about 28%). Conditions: StAR promoter luciferase reporter counterscreen, at 3.6 µM, hits give high values. For orientation: The purpose of a counterscreen is to sort out artefacts and off-target activity.
Experiment [2] addresses Nuclear receptor subfamily 5 group A member 2 (Homo sapiens) (UniProt O00482). Kind of experiment: NR5A2 activity suppression in reporter cells – cell-based, luminescence, confirmation (AID 651613; in the data active = inhibition above about 42%;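 note: HEK293T cells co-transfected with LRH-1 and StAR promoter luciferase reporter; 0% = vehicle wells and 100% = parental cells lacking receptor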). As to conditions: cell-based LRH-1 luciferase reporter, inverse agonism; at 3.6 µM; hits give high values.
Experiment [3] addresses Steroidogenic factor 1 (Homo sapiens) (UniProt Q13285). Kind of experiment: inverse agonism at SF1 nuclear receptor – cell-based, luminescence, high throughput, counter-screen for LRH-1 inverse agonist project (AID 651614; in the data active = inhibition above about 44%;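 note: cells cotransfected with StAR promoter reporter and SF1 expression vector; 0% = vehicle on cells with receptor and 100% = vehicle on cells lacking receptor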). Conditions: cell-based SF1 luciferase reporter, at 3.6 µM, hits give high values.
Experiment [4] can be described thus: compounds suppressing VP16-driven luciferase signal – cell-based, luminescence, high throughput, counter-screen for LRH-1 inverse agonist project (AID 651615). As to conditions: Gal4-VP16 luciferase reporter cells, at 3.6 µM, hits give high values.

Each structure is given as a SMILES string. Unmarked numbers belong to inactive results. Calls of active or inactive are those of the source. Cut-off read from the data, not from the text of the source, unless noted: active = inhibition above about 33%; inactive = the rest.

Sequence of Steroidogenic factor 1 (Homo sapiens) (Q13285 whole entry, looked up, the tested form may be a part): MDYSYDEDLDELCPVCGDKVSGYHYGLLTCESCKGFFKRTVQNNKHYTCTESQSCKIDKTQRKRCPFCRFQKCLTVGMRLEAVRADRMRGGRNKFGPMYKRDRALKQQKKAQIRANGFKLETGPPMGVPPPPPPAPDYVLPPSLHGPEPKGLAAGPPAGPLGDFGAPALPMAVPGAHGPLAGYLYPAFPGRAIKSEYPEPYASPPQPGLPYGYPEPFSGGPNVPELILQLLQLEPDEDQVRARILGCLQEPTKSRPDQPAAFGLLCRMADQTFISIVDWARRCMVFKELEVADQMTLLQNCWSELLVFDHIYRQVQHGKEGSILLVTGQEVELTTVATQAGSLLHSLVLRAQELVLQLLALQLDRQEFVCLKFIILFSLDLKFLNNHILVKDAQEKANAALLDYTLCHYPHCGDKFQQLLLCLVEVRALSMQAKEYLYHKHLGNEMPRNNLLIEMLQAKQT
Sequence of Nuclear receptor subfamily 5 group A member 2 (Homo sapiens) (O00482 whole entry, looked up): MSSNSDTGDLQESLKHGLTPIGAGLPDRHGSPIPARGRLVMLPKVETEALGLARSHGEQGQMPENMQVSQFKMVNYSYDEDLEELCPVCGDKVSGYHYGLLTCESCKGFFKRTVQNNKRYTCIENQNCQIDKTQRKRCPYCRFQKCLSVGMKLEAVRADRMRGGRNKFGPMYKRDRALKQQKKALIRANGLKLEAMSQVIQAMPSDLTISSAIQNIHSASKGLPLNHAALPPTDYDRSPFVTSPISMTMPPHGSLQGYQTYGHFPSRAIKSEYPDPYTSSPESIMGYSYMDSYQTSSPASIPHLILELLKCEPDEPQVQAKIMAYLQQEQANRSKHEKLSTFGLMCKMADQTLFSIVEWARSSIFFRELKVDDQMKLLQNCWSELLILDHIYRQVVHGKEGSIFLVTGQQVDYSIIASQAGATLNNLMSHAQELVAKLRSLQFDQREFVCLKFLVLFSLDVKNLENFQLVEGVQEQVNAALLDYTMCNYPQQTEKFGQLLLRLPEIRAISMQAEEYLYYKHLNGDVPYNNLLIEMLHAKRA

In general, inhibition refers to the change of the read-out against control, counted positive when it falls. `Cc1ccc(N2C(=O)C(Cl)=C(N3CCN(C)CC3)C2=O)c(C)c1`: the inhibition was 13.1% in experiment [1], 50.3% (active) in experiment [2], 39% in experiment [3] and -9.83% in experiment [4].

Consider `O=C(Nc1cccc([N+](=O)[O-])c1)c1ccc([N+](=O)[O-])o1`, for which the inhibition in experiment [1] is 24%; in experiment [2] it was 64.7% (active); in experiment [3], 70.5% (active); in experiment [4], -20.3%.

Consider `CCOc1ccc(Br)cc1C1=NN(C(C)=O)C(c2ccc([N+](=O)[O-])s2)O1` (stereo unspecified), for which the inhibition in experiment [1] is 17.9%; in experiment [2], 66.8% (active); in experiment [3], 63.2% (active); in experiment [4], -1.66%.

Turning to `COc1ccc(NS(=O)(=O)c2cccc(NC(=O)c3ccc(Cl)nc3)c2)cc1`, the inhibition is 37.9% (active) in experiment [1], 63.3% (active) in experiment [2], 66% (active) in experiment [3] and 55.4% (active) in experiment [4].

In the case of `Cc1cccc(C)c1NC(=O)C(c1ccc(C(F)(F)F)cc1)n1c(=O)c(-c2cc3ccccc3[nH]2)nc2ccccc21` (stereo unspecified), the inhibition in experiment [1] was 13.9%; in experiment [2] it was 23.7%; in experiment [3] it was 24.7%; in experiment [4], 7.59%.

For the compound `O=C(CCl)Nc1cccn2ncnc12`, the inhibition is 33.1% (active) in experiment [1], 49.3% (active) in experiment [2], 54.6% (active) in experiment [3] and -31.4% in experiment [4].

On to `CCC(=O)Nc1ccc(NC(=O)CSc2nc3c(c(=O)n(C)c(=O)n3C)n2CC)cc1`, for which the inhibition is 34.6% (active) in experiment [1], 58.8% (active) in experiment [2], 58.3% (active) in experiment [3] and -17.8% in experiment [4].

For `Cc1ccc(Nc2nc(-c3cccnc3)nc3ccccc23)cc1`, the inhibition in experiment [1] was 36.1% (active); in experiment [2], 54.1% (active); in experiment [3], 59.5% (active); in experiment [4], 14%.

Take `Cc1onc(-c2ccccc2)c1C(=O)O/N=C(\N)c1ccc([N+](=O)[O-])o1`: the inhibition in experiment [1] is 11.5%; in experiment [2], 64.5% (active); in experiment [3], 61.9% (active); in experiment [4], -9.42%.

The record behind these values is PubChem BioAssay.
